Reference: PubChem BioAssay (NCATS)
Inconclusive results are not listed. Unmarked numbers belong to inactive results. Active and inactive are the calls of the source. Calls come from the whole dose curve; as a rule, active = well fitted curve in the direction sought with a large enough effect; inconclusive = small, poorly fitted or top-dose-only effect, or another doubt; inactive = no such curve, though single readings can be large; an effect the other way counts as inactive or inconclusive.

Assay: qHTS of pediatric cancer cell lines to identify multiple opportunities for drug repurposing: Primary screen for TC32 cells (AID 1347089); note: nearly all actives have a fitted effect of over 60% in size; for activity change, negative = cytotoxic: % is set by controls: 0 for no effect and ±100 for the full control effect
Conditions: TC32 Ewing sarcoma viability, CellTiter-Glo luminescence, 48 h; series mostly up to 45.8 µM; activity change, negative = cytotoxic: at the top concentration
How it was run: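 Measured quantity: luminescence from CellTiter-Glo, reflecting metabolically active TC32 cells following 48 h of compound. Curves came straight from multi-point titrations, with 8 or 11 points in primary and 11 in confirmatory screening.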
Potency is the fitted concentration of half-maximal effect.

Row | Compound | activity change, negative = cytotoxic | Potency
1 | CC(C)NC(=O)c1ccc(C=O)cc1 | 14.1% | –
2 | CCCCCC(=O)O[C@]1(C(C)=O)CC[C@H]2[C@@H]3CCC4=CC(=O)CC[C@]4(C)[C@H]3CC[C@@]21C | 0.422% | –
3 | CC(C)OC(=O)c1cc2c(OCC(O)CNC(C)(C)C)cccc2[nH]1 (stereo not given) | 3.5% | –
4 | CCN1CCN(C(=O)N[C@@H](C(=O)N[C@@H]2C(=O)N3[C@@H]2SC(C)(C)[C@H]3C(=O)O)c2ccccc2)C(=O)C1=O | 3.92% | –
5 | CN(C)C(=O)CNC(=O)Cc1ccccc1 | 2.51% | –
6 | Cc1sccc1Br | 6.01% | –
7 | CCOC(=O)N1CCC(n2c(=O)[nH]c3cc(Cl)ccc32)CC1 | -6.09% | –
8 | COc1ccc2c(c1)c(CC(=O)OC/C=C(\C)CC/C=C(\C)CCC=C(C)C)c(C)n2C(=O)c1ccc(Cl)cc1 | 4.39% | –
9 | COc1ccc(/C(C)=C/C(=O)O)c(OC)c1 | 13.6% | –
10 | Cc1cc(CCCOc2c(C)cc(-c3noc(C(F)(F)F)n3)cc2C)on1 | 4.69% | –
11 | CCc1cccc2c(CCO)c[nH]c12 | 18.9% | –
12 | CC(C)C(C)(C)C(C)(C)C(C)(C)S | 12.3% [at 92.2 µM] | –
13 | COC(=O)[C@H]1[C@H]2C[C@@H]3c4[nH]c5cc(OC)ccc5c4CCN3C[C@H]2C[C@@H](OC(=O)/C=C/c2ccc(O)c(OC)c2)[C@@H]1OC | -13.6% | –
14 | COc1ccc2c(c1)CCCC2=O | 19.7% | –
15 | Cc1cc(OCCOCC[N+](C)(C)Cc2ccccc2)ccc1C(C)(C)CC(C)(C)C | – | 26.4 µM (active)
16 | OCc1c[nH]c2ccccc12 | 2.09% [at 92.2 µM] | –
17 | COC(=O)C1=C(C)NC(C)=C(C(=O)OCCc2ccc(N3CCN(C(c4ccccc4)c4ccccc4)CC3)cc2)C1c1cccc([N+](=O)[O-])c1 (stereo not given) | 15.1% | –
18 | CCn1ccc(NS(=O)(=O)c2ccc(N)cc2)nc1=O | 15.4% | –
19 | COc1cc(OC)nc(O[C@H](C(=O)O)C(OC)(c2ccccc2)c2ccccc2)n1 | 10.8% | –
20 | CCC(=O)O[C@]1(C(=O)COC)[C@@H](C)C[C@H]2[C@@H]3CCC4=CC(=O)C=C[C@]4(C)C3(F)[C@@H](O)C[C@@]21C (stereo not given in full) | 13% | –

Row | Compound | activity change, negative = cytotoxic | Potency
21 | Cc1cccc(OCC(O)CNC(C)(C)C)c1C (stereo not given) | -2.19% | –
22 | Cc1cc(O)c2c(O)c3c(O)cccc3cc2c1 | 17.3% | –
23 | CC[C@@H]([C@H](C)O)n1ncn(-c2ccc(N3CCN(c4ccc(OC[C@@H]5CO[C@@](Cn6cncn6)(c6ccc(F)cc6F)C5)cc4)CC3)cc2)c1=O | 8.05% | –
24 | Fc1ccc(C(c2ccc(F)cc2)N2CCNCC2)cc1 | 0.587% | –
25 | CC(CC(C#N)(c1ccccc1)C(C)C)N(C)C (stereo not given) | 9.64% | –
26 | Cc1oc(-c2ccccc2)nc1CCC(=O)c1ccc(CC2SC(=O)NC2=O)cc1 (stereo not given) | 7.4% | –
27 | CC(NN)c1ccccc1 (stereo not given) | 5.7% [at 16 µM] | –
28 | C=CCNc1nc(NCC=C)nc(N2CCN(C(c3ccc(F)cc3)c3ccc(F)cc3)CC2)n1 | -16.2% | –
29 | CCCCC(CC)CNC(=O)CC(C)OC(=O)CCC(=O)O (stereo not given) | -0.593% | –
30 | Cn1c(=O)c2c(ncn2CC(=O)O)n(C)c1=O | 22.3% | –
31 | Cc1ccc(C(C)OC(=O)C2(C)CCC(C(=O)O)C2(C)C)cc1 (stereo not given) | 4.16% | –
32 | Cc1ccc(CCn2c3c(c4cc(Cl)ccc42)CN(C)CC3)cn1 | 14.8% | –
33 | C[C@@]12CCC[C@H]1[C@@H]1CC[C@H]3C[C@@H](O)CC[C@]3(C)[C@H]1CC2 | 3.24% | –
34 | C[C@H](CN1CCCC1)C(=O)c1ccc(C(F)(F)F)cc1 | 4.66% | –
35 | CC[N+]1(CC)CCC(=C(c2ccccc2)c2ccccc2)C1C (stereo not given) | 10.8% | –
36 | COc1ccc2cc(C=O)ccc2c1 | 8.57% | –
37 | C/C(=C(/OCCOc1ccc(Cl)cc1)c1ccc(Cl)cc1Cl)n1ccnc1 | 2.84% | –
38 | COc1cc(C(=O)OC(COCCC(C)C)CN2CCOCC2)cc(OC)c1OC (stereo not given) | 6.05% | –
39 | CC(=O)O[C@@H]1C(=O)O[C@@H]2[C@H]1OC(=O)[C@@H]2OC(C)=O | -0.816% | –
40 | CC1CCCCN1CCCOC(=O)c1ccc(OC2CCCCC2)cc1 (stereo not given) | 6.65% | –

Assay: qHTS of pediatric cancer cell lines to identify multiple opportunities for drug repurposing: Primary screen for DAOY cells (AID 1347090); note: nearly all actives have a fitted effect of over 55% in size;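 for activity change, negative = cytotoxic: plate controls were DMSO for no effect and bortezomib for full effect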
Conditions: DAOY medulloblastoma viability, CellTiter-Glo luminescence, 48 h; series mostly up to 46 µM; activity change, negative = cytotoxic: at the top concentration
How it was run: (§1)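 Eight- or eleven-point concentration series, 48 h treatment at 37 degrees C in growth media; readout CellTiter-Glo luminescence. Potency and efficacy were taken from the concentration-response curves.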

Row | Compound | Potency | activity change, negative = cytotoxic
41 | CCCCCC(=O)O[C@]1(C(C)=O)CC[C@H]2[C@@H]3CCC4=CC(=O)CC[C@]4(C)[C@H]3CC[C@@]21C | 21.1 µM (active) | –
42 | CC(C)OC(=O)c1cc2c(OCC(O)CNC(C)(C)C)cccc2[nH]1 (stereo not given) | – | -10%
43 | CN(C)C(=O)CNC(=O)Cc1ccccc1 | – | -12.8%
44 | COC(=O)[C@H]1[C@H]2C[C@@H]3c4[nH]c5cc(OC)ccc5c4CCN3C[C@H]2C[C@@H](OC(=O)/C=C/c2ccc(O)c(OC)c2)[C@@H]1OC | – | -25.4%
45 | OCc1c[nH]c2ccccc12 | – | -28.4% [at 92.7 µM]
46 | Cc1ccc(CCn2c3c(c4cc(Cl)ccc42)CN(C)CC3)cn1 | – | -3.45%
47 | C[C@@]12CCC[C@H]1[C@@H]1CC[C@H]3C[C@@H](O)CC[C@]3(C)[C@H]1CC2 | – | -5.83%
48 | C/C(=C(/OCCOc1ccc(Cl)cc1)c1ccc(Cl)cc1Cl)n1ccnc1 | – | -15.2%
49 | COc1cc(C(=O)OC(COCCC(C)C)CN2CCOCC2)cc(OC)c1OC (stereo not given) | – | 3.31%
50 | CC1CCCCN1CCCOC(=O)c1ccc(OC2CCCCC2)cc1 (stereo not given) | – | -8.62%

Assay: qHTS of pediatric cancer cell lines to identify multiple opportunities for drug repurposing: Primary screen for SJ-GBM2 cells (AID 1347091);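 for activity change, negative = cytotoxic: plate controls were DMSO neutral control for no effect and bortezomib for full effect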
Conditions: SJ-GBM2 viability, CellTiter-Glo luminescence, 48 h; series mostly up to 46 µM; activity change, negative = cytotoxic: at the top concentration
How it was run: as §1

Row | Compound | activity change, negative = cytotoxic | Potency
51 | CC(C)NC(=O)c1ccc(C=O)cc1 | 27.7% | –
52 | CCN1CCN(C(=O)N[C@@H](C(=O)N[C@@H]2C(=O)N3[C@@H]2SC(C)(C)[C@H]3C(=O)O)c2ccccc2)C(=O)C1=O | 36.1% | –
53 | Cc1sccc1Br | 1.93% | –
54 | CCOC(=O)N1CCC(n2c(=O)[nH]c3cc(Cl)ccc32)CC1 | 5.21% | –
55 | COc1ccc2c(c1)c(CC(=O)OC/C=C(\C)CC/C=C(\C)CCC=C(C)C)c(C)n2C(=O)c1ccc(Cl)cc1 | 3.48% | –
56 | COc1ccc(/C(C)=C/C(=O)O)c(OC)c1 | 49.1% | –
57 | Cc1cc(CCCOc2c(C)cc(-c3noc(C(F)(F)F)n3)cc2C)on1 | -6.11% | –
58 | CCc1cccc2c(CCO)c[nH]c12 | 21.7% | –
59 | CC(C)C(C)(C)C(C)(C)C(C)(C)S | 11.1% [at 92.7 µM] | –
60 | COc1ccc2c(c1)CCCC2=O | 35.6% | –
61 | Cc1cc(OCCOCC[N+](C)(C)Cc2ccccc2)ccc1C(C)(C)CC(C)(C)C | – | 21.1 µM (active)
62 | COC(=O)C1=C(C)NC(C)=C(C(=O)OCCc2ccc(N3CCN(C(c4ccccc4)c4ccccc4)CC3)cc2)C1c1cccc([N+](=O)[O-])c1 (stereo not given) | 7.96% | –
63 | CCn1ccc(NS(=O)(=O)c2ccc(N)cc2)nc1=O | 47.2% | –
64 | COc1cc(OC)nc(O[C@H](C(=O)O)C(OC)(c2ccccc2)c2ccccc2)n1 | 22.1% | –
65 | CCC(=O)O[C@]1(C(=O)COC)[C@@H](C)C[C@H]2[C@@H]3CCC4=CC(=O)C=C[C@]4(C)C3(F)[C@@H](O)C[C@@]21C (stereo not given in full) | 5.76% | –
66 | Cc1cccc(OCC(O)CNC(C)(C)C)c1C (stereo not given) | 11.3% | –
67 | Cc1cc(O)c2c(O)c3c(O)cccc3cc2c1 | 6.37% | –
68 | CC[C@@H]([C@H](C)O)n1ncn(-c2ccc(N3CCN(c4ccc(OC[C@@H]5CO[C@@](Cn6cncn6)(c6ccc(F)cc6F)C5)cc4)CC3)cc2)c1=O | – | 18.8 µM (active)
69 | Fc1ccc(C(c2ccc(F)cc2)N2CCNCC2)cc1 | 11.7% | –
70 | CC(CC(C#N)(c1ccccc1)C(C)C)N(C)C (stereo not given) | 12.5% | –
71 | Cc1oc(-c2ccccc2)nc1CCC(=O)c1ccc(CC2SC(=O)NC2=O)cc1 (stereo not given) | 2.09% | –
72 | CC(NN)c1ccccc1 (stereo not given) | 12.9% [at 16.1 µM] | –
73 | C=CCNc1nc(NCC=C)nc(N2CCN(C(c3ccc(F)cc3)c3ccc(F)cc3)CC2)n1 | -21.2% | –
74 | CCCCC(CC)CNC(=O)CC(C)OC(=O)CCC(=O)O (stereo not given) | -1.37% | –
75 | Cn1c(=O)c2c(ncn2CC(=O)O)n(C)c1=O | 24.9% | –
76 | Cc1ccc(C(C)OC(=O)C2(C)CCC(C(=O)O)C2(C)C)cc1 (stereo not given) | 11.3% | –
77 | C[C@H](CN1CCCC1)C(=O)c1ccc(C(F)(F)F)cc1 | 5.09% | –
78 | CC[N+]1(CC)CCC(=C(c2ccccc2)c2ccccc2)C1C (stereo not given) | 1.68% | –
79 | COc1ccc2cc(C=O)ccc2c1 | 20.6% | –
80 | CC(=O)O[C@@H]1C(=O)O[C@@H]2[C@H]1OC(=O)[C@@H]2OC(C)=O | 2.1% | –
